Source: PubChem BioAssay (NCATS)
Records with an inconclusive call do not appear. Calls of active or inactive are those of the source. Calls follow the shape of the dose curve; as a rule, active = well fitted inhibition curve with a large enough effect; inconclusive = small, poorly fitted or top-dose-only effect; inactive = flat fitted curve, though single readings scatter.

tested on: CP203; assay: qHTS profiling for inhibitors of Plasmodium falciparum proliferation (AID 504749); also: nearly all actives have a fitted effect of over 60% in size;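 as to activity, negative = inhibition: 0% = DMSO vehicle and full inhibition = artemisinin control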; details: P. falciparum in erythrocytes, SYBR Green DNA, 72 h; series mostly up to 28.7 µM; activity, negative = inhibition: at the top concentration
Description: NIH National Institute of Allergy and Infectious Diseases [NIAID] NIH Chemical Genomics Center [NCGC] MLPCN Grant: None Assay Provider: Xinzhuan Su, NIAID NCGC Assay Overview: Plasmodium falciparum is a virulent malarial parasite that kills 1-2 million people worldwide each year. Transmitted by mosquitoes, the sporozoite form of the parasite enters the blood stream to infect hepatocytes, where they become merozoites that infect red blood cells (erythrocytes). Within erythrocytes, merozoites begin a […] cycle of growth and division, after which the parasite is released to infect new red blood cells. Gametocytes, which form within erythrocytes as well, circulate in the bloodstream and are ingested by the mosquito, thereby completing the life cycle. To profile malarial isolates for differential chemical responses and to identify inhibitors of malarial growth, an assay that measures P. falciparum growth and replication within erythrocytes was employed. This assay uses a DNA binding fluorescent dye (SYBR Green) to detect parasite DNA following cell lysis. Because mature erythrocytes lack DNA, only Plasmodium-derived DNA is detected.
NCGC Assay Protocol Summary: The SYBR Green viability assay was adapted from a method described previously (Plouffe et al., 2008). For screening 3 ul culture medium was dispensed into 1536 well black clear bottom plates (Aurora Biotechnologies) using a Multidrop Combi (Thermo Fisher Scientific Inc.), 23 nL compounds in DMSO were added by a pin tool (Kalypsys), and 5 ul of erythrocytes infected with P. falciparum (0.3% parasitemia, 2.5% hematocrit final concentration) were added. The plates were incubated at 37 C in a humidified incubator in 5% CO2 for 72 h, and 2 ul lysis buffer (20 mM Tris HCl, 10 mM EDTA, 0.16% saponin, 1.6% triton X, 10X SYBR Green I supplied as 10,000X […] by Invitrogen) was added to each well. The plates were mixed for 25 sec with gentle shaking and incubated overnight at room temperature in the dark. The following morning, fluorescence intensity at 485(14) nm excitation and 535(25) nm emission wavelengths was measured on an EnVision (Perkin Elmer) plate reader. Plate reads were normalized relative to the control inhibitor (0.29 uM artemisinin) and vehicle (DMSO) wells present on each plate and then corrected by an algorithm using vehicle-only control plates at the beginning and end of the compound plate stack.
Potency is read from the fitted curve at half-maximal effect.

Row | Compound | activity, negative = inhibition | Potency
1 | NC(=O)c1cn(Cc2c(F)cccc2F)nn1 | 6.44% (inactive) | –
2 | CCCCNC(=O)NS(=O)(=O)c1ccc(C)cc1 | 0.876% (inactive) | –
3 | CCN(CC)CCCN(c1ccccc1)C1Cc2ccccc2C1 | – | 6.75 µM (active)
4 | CCCCCCCC/C=C\CCCCCCCC(=O)NCc1ccc(O)c(OC)c1 | -15.5% (inactive) | –
5 | C#CCN(C)CCCOc1ccc(Cl)cc1Cl | -7.6% (inactive) | –
6 | NC(Cc1ccc(Cl)cc1)C(=O)O (stereo not given) | -3.09% (inactive) | –
7 | CCCC(C(=O)OCCN(CC)CC)(c1ccccc1)c1ccccc1 | – | 12 µM (active)
8 | Cc1scc2c1N(C(=O)CN1CCN(C)CC1)c1ccccc1NC2=O | 4.56% (inactive) | –
9 | CN(C)CCN(Cc1cccs1)c1ccccn1 | – | 12 µM (active)
10 | CC(=O)Nc1nnc(S(N)(=O)=O)s1 | 0.308% (inactive) | –
11 | CCCCCN(CCCCC)C(=O)C(CCC(=O)O)NC(=O)c1ccc(Cl)c(Cl)c1 (stereo not given) | 5.98% (inactive) | –
12 | CN1C[C@H](C(=O)N[C@]2(C)O[C@@]3(O)[C@@H]4CCCN4C(=O)[C@H](Cc4ccccc4)N3C2=O)C[C@@H]2c3cccc4[nH]cc(c34)C[C@H]21 | – | 10.7 µM (active)
13 | CCc1cccc(N(C)C(N)=Nc2cccc3ccccc23)c1 | – | 4.78 µM (active)
14 | CCCOc1ccccc1-c1nc2n[nH]nc2c(=O)[nH]1 | 5.08% (inactive) | –
15 | CC1=NS(=O)(=O)c2cc(Cl)ccc2N1 | -7.29% (inactive) | –
16 | COC(=O)[C@@H](N)Cc1ccc(O)c(O)c1 | -5.03% (inactive) | –
17 | CN(C(=O)CCCOc1ccc2[nH]c(=O)ccc2c1)C1CCCCC1 | -11% (inactive) | –
18 | Cc1ccc(Cl)c(Nc2ccccc2C(=O)O)c1Cl | 14.6% (inactive) | –
19 | O=C(O)CN(CCN(CC(=O)O)CC(=O)O)CCN(CC(=O)O)CC(=O)O | -11.4% (inactive) | –
20 | OCCN1CCN(CCCN2c3ccccc3C=Cc3ccccc32)CC1 | – | 6.75 µM (active)

Row | Compound | activity, negative = inhibition | Potency
21 | CN(C)CCCN1c2ccccc2Sc2ccccc21 | – | 4.05 µM (active)
22 | CN(C)C(=O)Oc1ccc[n+](C)c1 | 7.56% (inactive) | –
23 | CCn1ccnc1CC1COc2ccccc2O1 (stereo not given) | -13.9% (inactive) | –
24 | NC/C=C/C(=O)O | -6.13% (inactive) | –
25 | NS(=O)(=O)c1cc2c(cc1Cl)NC(C1CC3C=CC1C3)NS2(=O)=O (stereo not given) | 0.296% (inactive) | –
26 | Nc1nc(N)c2nc(-c3ccccc3)c(N)nc2n1 | -0.23% (inactive) | –
27 | CNC1(C)C2CCC(C2)C1(C)C (stereo not given) | -19.3% (inactive) | –
28 | CCN1CCc2nc(N)oc2CC1 | -6.65% (inactive) | –
29 | O=C1CC2(CCCC2)CC(=O)N1CCCCN1CCN(c2ncccn2)CC1 | -2.26% (inactive) | –
30 | CN1CCN(C2=Nc3ccccc3Oc3ccc(Cl)cc32)CC1 | -8.46% [at 12.8 µM] (inactive) | –
31 | CC[N+](C)(C)c1cccc(O)c1 | 5.95% [at 12.8 µM] (inactive) | –
32 | Cc1ccc(=O)n(-c2ccccc2)c1 | -1.3% (inactive) | –
33 | CC(=O)Oc1cc(C(C)C)c(OCCN(C)C)cc1C | -5.61% [at 12.8 µM] (inactive) | –
34 | CC(C)(Oc1ccc(CCNC(=O)c2ccc(Cl)cc2)cc1)C(=O)O | 0.447% [at 12.8 µM] (inactive) | –
35 | Nc1ncn([C@@H]2O[C@H](CO)[C@@H](O)[C@H]2O)c(=O)n1 | 7.21% (inactive) | –
36 | O=c1[nH]c(=O)n([C@H]2C[C@H](O)[C@@H](CO)O2)cc1Br | 0.939% (inactive) | –
37 | CSc1ccc(C(=O)c2[nH]c(=O)[nH]c2C)cc1 | 0.694% (inactive) | –
38 | CCN(CC)CCNC(=O)c1ccc(NC(C)=O)cc1 | 1.5% (inactive) | –
39 | COCCOC(=O)C1=C(C)NC(C)=C(C(=O)OC(C)C)C1c1cccc([N+](=O)[O-])c1 (stereo not given) | – | 12 µM (active)
40 | CCOC(=O)c1cnc2c(cnn2CC)c1NN=C(C)C | -11.7% (inactive) | –
